Y pestis TopoI: Yersinia pestis topoisomerase I inhibitors, primary screen, biochemical, cleavage product accumulation, plate reader, single point. DNA topoisomerase I (Yersinia pestis CO92). Y. pestis Topo-I cleavage product accumulation. activity, % at 10 µM. 360,000 compounds, 0.064% hits; in the data active means activity above about 50%, passing the limit was not always enough
FBA Mtb inh: Mtb FBA enzyme inhibitors, primary screen, biochemical, fluorescence, strain H37Rv | 360,000 compounds, 2.3% hits | Fructose-bisphosphate aldolase (Mycobacterium tuberculosis (strain ATCC 25618 / H37Rv)), … | purified M. tuberculosis FBA, fluorescence read-out | inhibition, % at 1 µM; in the data active means inhibition above about 27%;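 further: 0% = vehicle and 100% = reference inhibitor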
Target sequence (P9WQA3 whole entry, looked up): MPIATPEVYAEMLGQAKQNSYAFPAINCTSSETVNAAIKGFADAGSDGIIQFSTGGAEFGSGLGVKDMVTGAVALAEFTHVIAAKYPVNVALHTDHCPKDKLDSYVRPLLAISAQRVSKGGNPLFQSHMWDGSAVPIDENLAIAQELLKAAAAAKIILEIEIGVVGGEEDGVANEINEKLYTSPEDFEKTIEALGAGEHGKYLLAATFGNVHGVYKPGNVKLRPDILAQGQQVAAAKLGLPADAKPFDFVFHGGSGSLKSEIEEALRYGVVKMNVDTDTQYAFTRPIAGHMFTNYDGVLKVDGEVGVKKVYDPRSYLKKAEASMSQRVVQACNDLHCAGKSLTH
GDH-TPI counter-1: GDH-TPI coupling enzyme inhibitors, primary screen, artefact control for M. tuberculosis FBA inhibitor project, biochemical, absorbance, full deck; GDH-TPI coupled enzyme counterscreen, NADH absorbance; inhibition, % at 4.8 µM; 360,000 compounds, 1.2% hits; AID 588335, 2011; in the data active means inhibition above about 30%;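 further: 0% = DMSO wells and 100% = wells lacking the enzyme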
TcdB GH inh: TcdB glycohydrolase inhibitors, primary screen, biochemical, single point, plate reader; Toxin B (Clostridioides difficile), P18177; TcdB glycohydrolase enzymatic assay; inhibition, % at 9.99 µM; 350,000 compounds, 0.24% hits; AID 652162, 2013
PrPC TRFRET: inhibitors of human cell surface prion protein PrPC, primary screen, cell-based, TR-FRET; Major prion protein (Homo sapiens), P04156; 370,000 compounds, 0.43% hits; TR-FRET read-out; inhibition, % at 13.8 µM; AID 720596, 2013; in the data active means inhibition above about 24%; further: 0% = median of the test wells and 100% = reference compound wells
Mtb FBA confirm: M. tuberculosis aldolase blockers, biochemical, fluorescence, strain H37Rv, confirmation; shares compounds with FBA Mtb inh; inhibition, % at 1 µM; 5,600 compounds, 78% hits; purified M. tuberculosis FBA, fluorescence read-out; in the data active means inhibition above about 27%;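 further: 0% = vehicle wells and 100% = reference inhibitor wells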
GDH-TPI counter-2: GDH-TPI coupling enzyme inhibitors, artefact control for M. tuberculosis FBA inhibitor project, biochemical, fluorescence, high throughput; shares compounds with FBA Mtb inh; GDH-TPI coupled enzyme counterscreen; inhibition, % at 1 µM; 5,600 compounds, 81% hits
GDH-TPI DR: GDH-TPI coupling enzyme inhibitors, dose response, artefact control for M. tuberculosis FBA inhibitor project, biochemical, fluorescence, IC50; shares compounds with FBA Mtb inh; GDH-TPI coupled enzyme assay, artifact counterscreen; IC50, µM; 170 compounds, 79% hits; call rule not given here
Numbers without * were called inactive; nt = no result given; + = active, no number. Compounds with a hit are over-represented: about 3.2% of the library has one in this group of screens. Unless noted, no stated cut-off is given here; in the data, active means inhibition above about 10%; inactive means the rest.

SMILES	Y pestis TopoI	FBA Mtb inh	GDH-TPI counter-1	TcdB GH inh	PrPC TRFRET	Mtb FBA confirm	GDH-TPI counter-2	others
C[C@@H]1CCCCO[C@@H](CN(C)CC2CCCCC2)[C@@H](C)CN([C@@H](C)CO)C(=O)c2cc(NC(=O)c3ccccc3)ccc2O1	nt	nt	nt	-2	nt	nt	nt
CN(C)c1oc(/C=C/c2ccccc2)nc1C#N	4	nt	24	1	-5	nt	nt
Clc1cccc(-c2nc3nc4ccccc4nc3n2Cc2ccccc2)c1	-4	3	-1	-2	10	nt	nt
c1cc(-c2ccsc2)n2ccnc2c1	-2	56*	5	-1	2	172*	137*
CC(=O)N1CCC2(CC1)CC(=O)c1cc(OCC(=O)N3CCN(C)CC3)ccc1O2	-2	59*	16	nt	-8	56*	47*
Cc1nc2ccc(-c3nc4ccccc4[nH]3)cc2[nH]1	0	34*	-9	3	-4	78*	61*
C/C=C/c1ccc([C@H]2[C@@H](CNC(=O)c3ccncc3)N(C(=O)CC)[C@H]2CO)cc1	nt	nt	nt	-5	nt	nt	nt
Cc1cccc(C)c1NC(=S)N/N=C/c1ccc(OCCC(C)C)cc1	8	1	14	nt	-2	nt	nt
COCCNC(=O)c1c(N)n(CCC2=CCCCC2)c2nc3ccccc3nc12	24	54*	13	nt	-7	77*	56*
COc1ccc(-c2nnc(-c3ccc(N(C)C)cc3)o2)cc1	1	18	22	nt	3	nt	nt
CCOC(=O)N1CCC(NC(=O)c2ccc3c(c2)N(Cc2ccc(F)cc2)CCS3)CC1	19	71*	5	1	-2	182*	151*
C/C=C/c1ccc(C2[C@H]3CNC[C@@H]2N3Cc2cccc(C(F)(F)F)c2)cc1 (some centres not stated)	nt	nt	nt	2	nt	nt	nt
O=C(OCC(=O)N1CCC(Cc2ccccc2)CC1)c1ccccc1NCCO	40	80*	7	-4	0	47*	29*
S=C(c1ccc(-c2ccc(Br)cc2)o1)N1CCCCC1	4	59*	0	-1	6	7	-2
COc1ccc(OCC(=O)Nc2cc(-c3nn(C)c(=O)c4ccccc34)ccc2N2CCOCC2)cc1	11	27*	-2	-2	5	6	-3
COc1ccc2[nH]c3c(=O)n(Cc4ccncc4)cnc3c2c1	4	101*	0	1	7	20	5	GDH-TPI DR=1.9*
CC(C)(C)C(=O)c1sc2nc(-c3cccs3)cc(C(F)(F)F)c2c1N	-8	30*	-1	nt	0	49*	47*
OCc1ccc(-c2nn(Cc3ccccc3)c3ccccc23)o1	17	58*	18	1	10	82*	67*
Cc1nc2ccccn2c1C(O)(c1ccccc1)c1ccccc1	nt	nt	nt	nt	2	nt	nt
CCOc1ncccc1C(=O)OCC(=O)c1ccc[nH]1	4	0	-6	nt	7	nt	nt
COCC#Cc1cnc2c(c1)C(=O)N([C@H](C)CO)C[C@@H](C)[C@H](CN(C)C(=O)Nc1cccc(F)c1)O2	nt	nt	nt	2	nt	nt	nt
C[C@@H]1CN([C@H](C)CO)C(=O)c2cc(NS(=O)(=O)c3ccccc3)ccc2O[C@@H]1CN(C)Cc1ccc(C(F)(F)F)cc1	nt	nt	nt	-4	nt	nt	nt
CC(C)c1nc(C(N)=O)c2[nH]c(=O)n(-c3ccc(F)cc3)c2n1	6	32*	19	1	6	+	+
Clc1ccc(CNc2cnccn2)cc1	-5	71*	7	1	-3	125*	92*
CCOc1ccc(-c2nc3n(c(=O)c2C#N)CCS3)cc1	-8	32*	16	0	-12	71*	62*
SMILES	Y pestis TopoI	FBA Mtb inh	GDH-TPI counter-1	TcdB GH inh	PrPC TRFRET	Mtb FBA confirm	GDH-TPI counter-2	others
C[C@@H]1CN([C@H](C)CO)C(=O)c2cc(C#CCN(C)C)cnc2O[C@H]1CN(C)C(=O)c1cccnc1	nt	nt	nt	1	nt	nt	nt
O=C(CN1CCOCC1)N1CC2(C1)[C@@H](c1ccccc1)[C@@H](CO)N2Cc1ccc(F)cc1	nt	nt	nt	-1	nt	nt	nt
Cc1noc(C)c1S(=O)(=O)Nc1ccc2c(c1)C(=O)N([C@@H](C)CO)C[C@H](C)[C@@H](CN(C)Cc1ccc3c(c1)OCO3)O2	nt	nt	nt	-7	nt	nt	nt
O=C1NN=C2CCCCCCC12 (configuration not stated)	1	29*	11	11*	-4	85*	70*
NC(=O)N/N=C/c1ccc2cccc(OCc3ccccc3)c2n1	18	57*	14	0	-5	173*	138*
O=C(Nc1ccccc1)N[C@H]1CC[C@H](CCNS(=O)(=O)c2cccc(F)c2)O[C@H]1CO	nt	nt	nt	-1	nt	nt	nt
Cc1cc(C)cc(Oc2coc3cc(O)ccc3c2=O)c1	-4	24	1	0	-4	nt	nt
O=C(CN1CCCCC1)N/N=C/c1cccc(Cl)c1	3	0	3	2	-7	nt	nt
NC(=O)C1CCN(C(=O)CCC(=O)c2ccc(F)cc2)CC1	-5	53*	-3	0	-4	136*	128*
C[C@@H]1CN([C@@H](C)CO)C(=O)c2cc(Br)cnc2O[C@@H]1CN(C)C(=O)Nc1ccccc1	nt	nt	nt	-1	nt	nt	nt
COc1ccc(NC(=O)Nc2ccc3c(c2)C(=O)N([C@@H](C)CO)C[C@@H](C)[C@@H](CN(C)C(=O)Nc2c(C)noc2C)O3)cc1	nt	nt	nt	-1	nt	nt	nt
CCC(=O)N1CC2(C1)CN(Cc1ccc3c(c1)OCO3)[C@@H](CO)c1c2c2ccc(OC)cc2n1C	nt	nt	nt	1	nt	nt	nt
CCCCOc1ncnc2c1[nH]c1ccc(OC)cc12	nt	nt	nt	nt	4	nt	nt
CCCNC(=O)c1cc(C2CCCCN2S(=O)(=O)c2cccc3cccnc23)on1 (configuration not stated)	-1	-2	9	3	-7	nt	nt
Cc1ccc(-c2cc(C(F)F)n3ncc(C(=O)N4CCc5ccccc54)c3n2)cc1	43	-2	10	nt	-3	nt	nt
CC(C)NCC(O)Cn1c2c(c3ccccc31)CCc1c-2cnn1-c1ccccc1 (configuration not stated)	-36	33*	7	nt	-18	8	0
Nc1c(C(O)(C(F)(F)F)C(F)(F)F)ccc2ccccc12	-5	28*	4	2	-2	24	11*

From PubChem BioAssay
